Shown are actives, neighbours in structure and some others; about 3.6% of the full set was active somewhere.
FBA Mtb inh: Mtb fructose-bisphosphate aldolase inhibition | purified M. tuberculosis FBA, fluorescence read-out | P9WQA3 | 360,000 tested, 2.3% active | inhibition, % at 1 µM; in the data active means inhibition above about 27%;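 further: 0% = vehicle and 100% = reference inhibitor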
Mtb betalactam: beta-lactam sensitization of Mtb H37Rv. 330,000 tested, 0.27% active. M. tuberculosis H37Rv growth with meropenem, percent inhibition. AID 434955. inhibition, % at 25 µM; call rule not given here;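 further: growth measured after seven days incubation then overnight dye step; 0% = bacteria only wells and 100% = bacteria with antibiotic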
Mtb hypoxia inh: Mtb hypoxia fluorescent reporter inhibition; fluorescence inhibition, % (test concentration not listed); M. tuberculosis hypoxia-regulated fluorescent reporter, fluorescence; 300,000 tested, 0.1% active; in the data active means fluorescence inhibition mostly above about 23%, no sharp cut-off; inactive means mostly below about 17%
GDH-TPI inh: inhibits GDH-TPI coupling enzymes, artifact for Mtb FBA screen. inhibition, % at 4.8 µM. AID 588335. 360,000 tested, 1.2% active. GDH-TPI coupled enzyme counterscreen, NADH absorbance; in the data active means inhibition above about 30%;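 further: 0% = DMSO wells and 100% = wells lacking the enzyme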
DUSP3 inh: blocks human VHR1 dual specificity phosphatase; inhibition, % at 13.3 µM; 290,000 tested, 0.52% active; AID 1654; recombinant VHR phosphatase, pNPP absorbance; in the data active means inhibition above about 50%
Target sequence (P51452 whole entry, looked up): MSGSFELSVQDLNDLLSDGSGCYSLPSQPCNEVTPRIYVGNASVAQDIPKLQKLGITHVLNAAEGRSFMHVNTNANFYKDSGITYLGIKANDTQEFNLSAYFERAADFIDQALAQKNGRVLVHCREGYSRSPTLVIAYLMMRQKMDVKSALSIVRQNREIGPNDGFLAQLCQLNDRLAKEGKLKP
* hit, by the source's call; . = no result shown; + = active, no number.

SMILES	FBA Mtb inh	Mtb betalactam	Mtb hypoxia inh	GDH-TPI inh	DUSP3 inh
CC(O)Cc1cn(C(CCCCNC(=O)OC(C)(C)C)C(=O)N2CCN(C(=O)OC(C)(C)C)CC2)nn1 (stereo unspecified)	.	.	-6	.	.
O=C(COC(=O)Cc1cccs1)NCC(=O)Nc1ccc(F)cc1	0	4	33*	8	.
NC(=NOC(=O)c1ccccc1Br)c1cccc([N+](=O)[O-])c1	.	.	6	.	.
Cc1ccccc1NC(=O)CNc1ccc(Cl)c(C(F)(F)F)c1	-1	-2	.	6	58*
Cc1cc2oc(=O)cc(CN3CCOCC3)c2cc1Cl	-2	3	1	-5	54*
Cc1ccccc1-c1nnn(CC(N)=NO)n1	.	.	6	.	.
CCc1cc2c(=O)c(Oc3ccccc3)c(C)oc2cc1O	186*	6	-1	18	14
O=c1c2ccccc2nc(C=Cc2cccc([N+](=O)[O-])c2)n1CCO	.	.	2	.	.
CCN(CC)Cc1c[nH]c2c(C(=O)OC)cccc12	67*	9	6	20	25
C/C(C=NNc1ncc(C)c(=O)[nH]1)=C\c1ccccc1	.	.	-8	.	.
COc1ccc2cc3cc(C(=O)NCC4CCCO4)oc3nc2c1 (stereo unspecified)	+	10	.	30	10
N#C/C(=C(/O)c1ccc(Br)s1)c1nc2ccccc2[nH]1	-2	-6	-1	8	29
COC(=O)Nc1nnc(-c2ccccc2Cl)s1	48*	-17	.	2	-17
C[C@H](NC(=O)c1cc2c(cn1)[nH]c1ccccc12)C(=O)O	20	54	.	-4	57*
Cn1c(N)c(N=O)c(=O)n(C)c1=S	-2	.	5	43*	.
C/C(CC(=O)Nc1cc(C)ccn1)=N\NC(=O)c1cccc(F)c1	5	-4	.	12	52*
Cc1cccc(C)c1OCc1cc(C(=O)N2CCN(Cc3nccn3C)CC2)no1	3	-8	1	10	58*
CNc1cccc(-c2ccc(C(C)=O)s2)n1	0	.	.	5	.
COc1cc(C(=O)N/N=C/c2ccsc2C)cc(OC)c1OC	-1	-9	.	37*	3
CC(=NNC(=O)C1CCCC1)c1ccc(Cl)cc1Cl	.	.	8	.	.
CC(Cl)=CCC1(CN2CCCC2=O)C(=O)NC(=O)NC1=O	.	.	8	.	.
O=C(O)c1ccc(/C=N\Nc2ccccn2)cc1	-3	-3	.	54*	.
COc1ccc(C2=CC(=O)CC(C)(C)C2)cc1OC	5	8	14	35*	.
CCCCn1nc2cc(C(=O)NCC3CCCO3)ccc2c1OCC (stereo unspecified)	.	.	5	.	.
O=C(O)CC/C(=C\c1ccc(N2CCCC2)c([N+](=O)[O-])c1)c1nc2ccccc2s1	-5	1	7	18	15
SMILES	FBA Mtb inh	Mtb betalactam	Mtb hypoxia inh	GDH-TPI inh	DUSP3 inh
CN(C)C=Nc1ncc(C(=O)c2ccc(Cl)cc2)s1	.	.	4	.	.
Cn1c(NC(=O)/C=C/c2ccco2)cc(=O)n(C)c1=O	-4	-5	3	31*	-4
COC(=O)C1C(c2cccc(C(F)(F)F)c2)NC(=O)N(Cc2ccccc2)C1C (stereo unspecified)	.	.	15	.	.
CS(=O)(=O)NN1C(=O)c2ccccc2NC1c1cccs1 (stereo unspecified)	23	-7	-3	13	16
Cc1ccc(CNC(=O)c2cc3c(=O)n4ccccc4nc3n(CC3CCCO3)c2=N)cc1 (stereo unspecified)	+	-1	9	3	13
CC(C)NC(=O)c1cc2c(=O)n3ccccc3nc2s1	-3	-4	4	-12	20
CCN(CC)C(=O)C(=Cc1cccc([N+](=O)[O-])c1)NC(=O)c1ccco1	.	.	-1	.	.
CC(NC(=O)c1ccccc1F)c1ccccc1 (stereo unspecified)	2	-4	.	-4	10
COc1ccc(Cn2c(C3CCCCC3)nc3c(c(=O)c4ccccc4n3C)c2=O)cc1	.	-6	6	.	54*
Cc1ccc(/C=N/N=C/c2ccc(C)s2)s1	1	-2	.	18	4
Cc1ccc(-c2nnc(Nc3ccc(CC(N)=O)cc3)c3ccccc23)cc1S(=O)(=O)NCC1CCCO1 (stereo unspecified)	4	-6	-4	32*	17
CC(=O)c1ccc(N2CCN(S(=O)(=O)c3ccc4c(c3)C(Cl)(Cl)C(=O)N4)CC2)cc1	0	.	.	32*	.
CCOc1ccc2ccccc2c1C=NNC(=O)CNC(=O)Cc1ccccc1	.	.	1	.	.
